# Experimental data taken from PubChem BioAssay (NCATS).
# Results filed as inconclusive are left out. Values without a mark were called inactive. Active and inactive are the calls of the source. Calls follow the shape of the dose curve; as a rule, active = well fitted cell-killing curve with a large enough effect; inconclusive = small, poorly fitted or top-dose-only effect, or effect the other way; inactive = no such curve, though single readings can be large or run the other way. Non-standard residues stand in square brackets, D forms with d. Residues, ends and D or L forms follow the SMILES beside them. Peptide text beside a SMILES is read from it. *: point of attachment. Sta = CC(C)C[C@H](N)[C@@H](O)CC(=O)O; Isovaleryl = CC(C)CC(=O)*
# Test: Quantitative High-Throughput drug screen in 47 multiple myeloma cell lines against the NCATS MIPE library collection: OPM1_PLB cell viability assay (AID 1918989); also: nearly all actives have a fitted effect of over 40% in size;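 as to viability (% of control): 100% = DMSO-only wells and 0% = media-only wells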
# Conditions: CellTiter-Glo, 48 h; series mostly up to 45.8 µM; viability (% of control): at the top concentration
# In short: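 Readout: median RLU from CellTiter-Glo after 5 min at room temperature. Preceding step was 48 h drug treatment of 500 cells/well at 37 °C, 5% CO2, with DMSO-only and media-only control wells.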
# Potency is read from the fitted curve at half-maximal effect.
SMILES,viability (% of control),Potency
c1cnc2cc3c(cc2n1)C1CNCC3C1,115%,–
CC1(C)C(=O)N(CCN2CCC(C(=O)c3ccc(F)cc3)CC2)c2ccccc21,–,10.5 µM (active)
Nc1cc(C(Cl)=C(Cl)Cl)c(S(N)(=O)=O)cc1S(N)(=O)=O,136%,–
COC(=O)[C@H](Cc1ccccc1)NC(=O)[C@@H](N)CC(=O)O (H-Asp-Phe-OMe),111%,–
O=c1ccc2ccc(O)c(O)c2o1,–,18.7 µM (active)
Oc1ccc(-c2nc(-c3ccc(F)cc3)c(-c3ccncc3)[nH]2)cc1,–,20.9 µM (active)
CS(=O)(=O)OCCCCOS(C)(=O)=O,140%,–
O=C(NCCO[N+](=O)[O-])c1cccnc1,163%,–
Cc1ccc(Nc2nccc(N(C)c3ccc4c(C)n(C)nc4c3)n2)cc1S(N)(=O)=O,–,14.8 µM (active)
C[Se]CCC(N)C(=O)O (centres undefined),114% [at 92.2 µM],–
NS(=O)(=O)c1cc(C(=O)O)c(NCc2ccco2)cc1Cl,82.6%,–
Nc1nc(Cl)nc2c1ncn2[C@H]1C[C@H](O)[C@@H](CO)O1,–,18.7 µM (active)
COc1c(O)cc2c(c1O)[C@@H]1O[C@H](CO)[C@@H](O)[C@H](O)[C@H]1OC2=O,123%,–
Cc1cccc(CN2CCN(C(c3ccccc3)c3ccc(Cl)cc3)CC2)c1 (centres undefined),–,20.9 µM (active)
COc1cc2c(cc1OC)C1CC(=O)C(CC(C)C)CN1CC2 (centres undefined),121%,–
CN(C)C(=O)[C@H](O)[C@H](Cc1ccccc1)NC(=O)c1cc2cc(Cl)ccc2[nH]1,–,6.62 µM (active)
CN1C(C(=O)Nc2ccccn2)=C(O)c2sccc2S1(=O)=O,131%,–

SMILES,viability (% of control),Potency
CC(C)CC(=O)N[C@H](C(=O)N[C@H](C(=O)N[C@@H](CC(C)C)[C@@H](O)CC(=O)N[C@@H](C)C(=O)N[C@@H](CC(C)C)[C@@H](O)CC(=O)O)C(C)C)C(C)C (Isovaleryl-VV[Sta]A[Sta]-OH),120%,–
COC(=O)N[C@H](C(=O)N[C@@H](Cc1ccccc1)[C@@H](O)CN(Cc1ccc(-c2ccccn2)cc1)NC(=O)[C@@H](NC(=O)OC)C(C)(C)C)C(C)(C)C,126%,–
CN(C)[C@@H](CCOc1cccc2ccccc12)c1ccccc1,–,16.6 µM (active)
COc1cc2nc(N3CCN(C(=O)C4CCCO4)CC3)nc(N)c2cc1OC (centres undefined),111%,–
Cc1ccc(NC(=O)c2ccc(CN3CCN(C)CC3)cc2)cc1Nc1nccc(-c2cccnc2)n1,–,23.5 µM (active)
CC(C)[C@H](N)C(=O)OCCOCn1cnc2c(=O)[nH]c(N)nc21,112%,–
O=C(O)c1cn(-c2ccc(F)cc2)c2cc(N3CCNCC3)c(F)cc2c1=O,120%,–
C[C@H](Cn1cnc2c(N)ncnc21)OCP(=O)(O)O,136%,–
CCCCCCCCCCCCCCCCCCCCCCO,133%,–
CCc1nc(N)nc(N)c1-c1ccc(Cl)cc1,–,2.35 µM (active)
O=C1c2c(O)cc(O)cc2OC(c2ccc(O)c(O)c2)C1O (centres undefined),171%,–
CC(C)c1nc(CN(C)C(=O)N[C@H](C(=O)N[C@@H](Cc2ccccc2)C[C@H](O)[C@H](Cc2ccccc2)NC(=O)OCc2cncs2)C(C)C)cs1,80.6%,–
CC(C)c1ccc2c(c1)c(SC(C)(C)C)c(CC(C)(C)C(=O)O)n2Cc1ccc(Cl)cc1,97.5%,–
CC(=O)N1CCN(c2ccc(OC[C@H]3CO[C@](Cn4ccnc4)(c4ccc(Cl)cc4Cl)O3)cc2)CC1,–,16.6 µM (active)
Cc1cccc(C)c1OCC(=O)N[C@@H](Cc1ccccc1)[C@@H](O)C[C@H](Cc1ccccc1)NC(=O)[C@H](C(C)C)N1CCCNC1=O,–,18.7 µM (active)
CCC1=C(C)CN(C(=O)NCCc2ccc(S(=O)(=O)NC(=O)NC3CCC(C)CC3)cc2)C1=O (centres undefined),163%,–
O=c1oc2cc(O)ccc2s1,122%,–
